Out of some 320,000 compounds screened, about 1,300 (0.41%) were called active. About 3% were inconclusive and are not listed. How the calls were made is not given here. Only a sample is shown. Results with a measured potency or affinity are listed apart.

The test can be described thus: growth inhibition of non-replicating M. tuberculosis (AID 488890).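 Further: plate controls were DMSO cells for no effect and high antibiotic wells for full effect.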 Conditions: Mycobacterium tuberculosis non-replicating, at 25 µM, stronger effect = higher value.
As to `CC1(C)CC2CC(C)(CN2C(=O)COC(=O)c2cccnc2Cl)C1` (stereo not drawn), the inhibition worked out at 14.2%. Then `O=C(Nc1c2c(nn1-c1ccc(F)cc1)CS(=O)(=O)C2)C1CCCC1`, with -10.4%.

In the case of `Cc1n[nH]c(C)c1CCCCOc1ccccc1`, the inhibition was determined as 78.1%. Then `COc1ccc(OCCCc2c(C)n[nH]c2C)cc1`, with -13.9%; and `COc1cccc(OCCc2c(C)n[nH]c2C)c1`, with 30.4%.

As to `COc1ccc(OCCCCc2c(C)n[nH]c2C)cc1`, the inhibition turned out to be 78.2%.

For `Cc1ccc2c(c1)N(C(=O)CCC(=O)Nc1ccccc1Br)CC(C)O2` (stereo not drawn), the inhibition was -2.28%. Then `CCOC(=O)N1CCN(C(=O)C2c3cc(OC)c(OC)cc3C(=O)N3CCc4ccccc4C23)CC1` (stereo not drawn), with -11.4%; and `CC(=O)C1=C(C)Nc2ncnn2C1c1ccc(O)cc1` (stereo not drawn), with -8.89%. Then `O=C(COC(=O)/C=C/c1ccc(F)cc1)Nc1cccc(S(=O)(=O)N2CCCC2)c1`, with 17.9%. In the case of `CC(=O)Nc1ccc(S(=O)(=O)n2cnc(C)c2)cc1`, the inhibition was -2.83%.

With `Clc1ccc2nncn2n1`, the inhibition was 1.77%. Turning to `FC(F)(F)c1nnc2ccc(N3CCCCC3)nn12`, the inhibition is -3.88%. Next, `FC(F)(F)c1nnc2ccc(N3CCCC3)nn12`: 1.54%. Next, `Cc1ccc2nnc(Cl)n2n1`: -5.68%.

As for `FC(F)(F)c1nnc2ccc(N3CCCCCC3)nn12`, the inhibition is 8.69%. For `FC(F)(Cl)c1nnc2ccc(Sc3ccccn3)nn12`, the inhibition was -6.69%. Then `Cc1cc(C)c2nc(NNC(=O)c3ccc(S(=O)(=O)N4CCCC(C)C4)cc3)sc2c1` (stereo not drawn), with -16.4%. For the compound `O=C(Nc1ccc(F)cc1)c1ccc(CSc2ccccc2)o1`, the inhibition was determined as 77.5%. Then `COc1ccccc1NC(=O)c1ccc(CSc2ccccc2)o1`, with 68.3%; and `CN1CCN(c2nc3c(c(=O)[nH]c(=O)n3C)n2Cc2ccccc2F)CC1`, with -2.87%; and `Cc1ccc2c(c1)/C(=N/OS(=O)(=O)c1ccccc1)CCS2`, with 1.31%. As for `Cc1ccc(S(=O)(=O)ON=C2CCN(S(=O)(=O)c3ccccc3)CC2)cc1`, the inhibition is -9.7%. Regarding `CC1=C/C(=N\OC(=O)/C=C/c2ccccc2)C(C)=CC1=O`, the inhibition stood at 54.5%. Next, `COc1ccc(S(=O)(=O)/N=C2/C=CC(=O)C(C)=C2C)cc1`: 24.9%; `CC(Cc1cccnc1)NC(=O)c1cc(COc2ccc(F)cc2Cl)on1` (stereo not drawn): 15.8%; `CCN(CC)c1ccc(S(=O)(=O)N2CCOCC2)cc1NC(=O)CNCc1ccccc1`: -9.09%. As to `COc1cccc(C=NCCNC(=O)c2nonc2N)c1O`, the inhibition is -21.9%. Regarding `Nc1nonc1C(=O)NCCN=Cc1ccccc1O`, the inhibition is -0.48%.

With `COc1ccccc1C1C(C(=O)c2ccco2)=C(O)C(=O)N1c1cc(C)on1` (stereo not drawn), the inhibition amounted to 16.5%. `CN1C(=O)Cn2c1nc1ccccc12`: the inhibition is -4.7%. Then `COc1cc(/C=N/NC(=O)CCC(=O)Nc2ccc(C)cc2)ccc1O`, with 2.61%; and `C=CCn1c(CCNC(=O)c2cccs2)nnc1SCC(=O)Nc1cccc(Cl)c1C`, with 40.6%; and `Cc1ccc(C)c(NC(=O)CN(C)C(=O)CN2C(=O)NC3(CCc4ccccc43)C2=O)c1` (stereo not drawn), with 18.4%. Turning to `Cc1ccc2cccc(NS(=O)(=O)c3ccccc3)c2n1`, the inhibition was 64.3%. As for `Cc1cc(C)n(-c2cccc3cccnc23)n1`, the inhibition is -3.86%.

As to `CCOC(=O)N1CCC(NC(=O)C2CCN(C(=O)c3cc4oc(C)cc4n3Cc3c(F)cccc3Cl)CC2)CC1`, the inhibition is 5.49%.

As for `CCc1nc2nc(C)c(NS(=O)(=O)c3cccs3)c(=O)n2[nH]1`, the inhibition was -14.6%. In the case of `Cc1cnc(NC(=O)c2sc3ccccc3c2Cl)s1`, the inhibition was -6.31%. Next, `COCc1nnc(NC(=O)c2sc3ccccc3c2Cl)s1`: 37.3%. Consider `NC(=O)NC(=O)COC(=O)c1sc2ccccc2c1Cl`, for which the inhibition was determined as 1.75%. Regarding `NC(=O)COC(=O)CNC(=O)c1sc2ccccc2c1Cl`, the inhibition turned out to be 8.7%. Next, `CN(C(=O)COC(=O)c1n[nH]c(=O)c2ccccc12)c1ccccc1`: -7.8%; `Cc1cc(F)ccc1NC(=O)C1CCCO1` (stereo not drawn): -3.85%. Take `COc1ccc(NC(=O)NNC(=O)c2ccc3ccccc3c2)cc1OC`: the inhibition was -2.52%.

As to `COc1ccc(/C=N\Nc2ccc([N+](=O)[O-])cc2[N+](=O)[O-])c(C(=O)O)c1OC`, the inhibition came out at 39.2%. Then `Nc1c(N(CCC2=CCCCC2)C(=O)c2ccc([N+](=O)[O-])o2)c(=O)[nH]c(=O)n1Cc1ccccc1`, with 38.8%; and `N#CC/C(N)=N/NC(=O)CCCNc1ncc(C(F)(F)F)cc1Cl`, with 0.45%; and `COc1ccc(Br)cc1/C(C)=N/NC1=NCCN1`, with 21.5%. Then `CCOc1ccc(Br)cc1/C(C)=N\NC1=NCCN1`, with 38%; and `O=C1Nc2c(c(=O)[nH]c(=O)n2-c2ccc(F)cc2)C1(NS(=O)(=O)c1ccccc1)C(F)(F)F` (stereo not drawn), with -0.54%.

As to `CCn1c(=O)c(C(=O)Nc2ncccc2O)c(O)c2ccccc21`, the inhibition is 23.7%. With `CCCn1c(=O)c(C(=O)Nc2ncccc2O)c(O)c2ccccc21`, the inhibition amounted to 66.8%. With `CCn1c(=O)c(C(=O)Nc2ccccn2)c(O)c2ccccc21`, the inhibition amounted to 27.7%. For the compound `CCCCCCn1c(=O)c(C(=O)Nc2ncccc2O)c(O)c2ccccc21`, the inhibition came out at 67.8%. Next, `C/C(CC(=O)Nc1ccc(Cl)cc1Cl)=N\NC(=O)C(=O)NCCO`: 24.8%. As to `CCN(CC)C(=O)CSc1ccc(C(F)(F)F)cc1[N+](=O)[O-]`, the inhibition was -2.61%. For the compound `CCOc1ccc(/C=N/NC(=S)NC2CC3CC2C2C=CCC32)cc1` (stereo not drawn), the inhibition is -7.06%. Turning to `O=C(CNC(=O)c1[nH]cnc1C(=O)NC(c1ccccc1)c1ccccc1)OCc1ccccc1`, the inhibition stood at 44.5%. Then `Cc1nc(CNS(=O)(=O)c2ccccc2F)cs1`, with -17.8%; and `CCN(CCCNC(=O)C1c2ccccc2C(=O)N(CCOC)C1c1ccc(F)cc1)Cc1ccccc1` (stereo not drawn), with 1.48%. Next, `CC12CN3CC(C)(CN(C1)C3c1ccc([N+](=O)[O-])o1)C2=O` (stereo not drawn): 18.6%; `CCC12CN3CC(CC)(CN(C1)C3c1ccc([N+](=O)[O-])o1)C2=O` (stereo not drawn): 38.4%.

As for `C/C(=N\NC(=O)c1ccc2c(c1)OCO2)c1ccc(C(=O)O)s1`, the inhibition is -9.87%. Then `COc1ccc(NC(=O)CN(C)C(=O)c2ccc(-c3ccccc3Cl)o2)cc1`, with 12.7%; and `CSc1nc(-c2ccco2)nn1C(=O)c1ccc(C)cc1`, with 8.76%.

For the compound `CC(C)(C)OC(=O)NCCc1nnc(SCc2ccc(Cl)cc2)o1`, the inhibition came out at 64.8%. Then `CC(C)(C)OC(=O)NCCc1nnc(SCc2ccc(Cl)cc2Cl)o1`, with 41.4%; and `CCOC(=O)c1nnc(-c2cccs2)nc1Oc1ccc(Cl)cc1`, with -0.21%; and `COc1ccc(OC(=O)c2cn(C)nc2C(F)(F)F)cc1`, with 12.6%. Next, `CCCCN(CCCC)Cc1ccc(N)cc1`: 19.4%.

Take `CCN(C/C=C/c1ccccc1OC)Cc1ccccc1`: the inhibition was 27.1%.

With `CCOC(=O)C1CCCN(S(=O)(=O)c2c(C)noc2C)C1` (stereo not drawn), the inhibition is -14.5%.

These data come from PubChem BioAssay AID488890 (Southern Research Specialized Biocontainment Screening …, 2010).
